# This is one part of a sample in which the strongest signals are shown more often than they occur.
# B1: Arath Fbox LD (Arabidopsis thaliana) (protein)
# chain: EFSVWLEKASGKRCLMLSAMNLSIIWGDNPQYWQWIPIPESRFEKVAKLRDVCWFEIRGRTNTRVLSPRTRYSAYIVFKGVDKCYGFQNVAIEAAVGVVGQEPSRRLICFSEAIRRGRRNVVKPKQREDGWMEIELGEFFNDGGIMDNDEIEMSALETKQLNRKCGLIIQGIEIRPAKILAAASFLEQKLISEEDLNSAVDHHHHHH
# Key:
# Assay in all cases: glycan array binding signal (z-score within array); higher = stronger binding
# Settings in all cases: glycan notation: IUPAC condensed, linker removed
# [1] = target: GlcNAc(a1-4)Gal(b1-4)GalNAc
# Procedure, shortened: (§1)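 From the Consortium for Functional Glycomics database, 3228 arrays were curated, keeping only those whose protein sequence was available. Binding is given as a within-array Z-score averaged across arrays sharing a protein sequence and across linkers. Negative Z-scores can be read as non-binding.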
# [2] = target: GlcNAc(b1-3)Gal(b1-4)GlcNAc(b1-3)Gal(b1-4)GlcNAc(b1-2)[GlcNAc(b1-3)Gal(b1-4)GlcNAc(b1-3)Gal(b1-4)GlcNAc(b1-6)]Man(a1-6)[GlcNAc(b1-3)Gal(b1-4)GlcNAc(b1-3)Gal(b1-4)GlcNAc(b1-2)Man(a1-3)]Man(b1-4)GlcNAc(b1-4)[Fuc(a1-6)]GlcNAc
# Procedure, shortened: as §1
# [3] = target: Man(a1-2)Man(a1-2)Man(a1-3)Man
# Procedure, shortened: as §1
# [4] = target: Man(a1-2)Man(a1-3)[Man(a1-6)]Man(a1-6)[Man(a1-2)Man(a1-3)]Man(b1-4)GlcNAc(b1-4)GlcNAc
# Procedure, shortened: as §1
# Man(a1-6)Man = target: Man(a1-6)Man
# Procedure, shortened: as §1
# [5] = target: Neu5Ac(a2-3)Gal(b1-3)GlcNAc(b1-2)Man
# Procedure, shortened: as §1
# [6] = target: Neu5Ac(a2-3)Gal(b1-3)GlcNAc(b1-2)Man(a1-3)[GlcNAc(b1-4)][Neu5Ac(a2-3)Gal(b1-3)GlcNAc(b1-2)Man(a1-6)]Man(b1-4)GlcNAc(b1-4)GlcNAc
# Procedure, shortened: as §1
# [7] = target: Neu5Ac(a2-3)Gal(b1-3)GlcNAc(b1-6)GalNAc
# Procedure, shortened: as §1
# [8] = target: Neu5Ac(a2-3)Gal(b1-3)GlcNAc6S
# Procedure, shortened: as §1
# [9] = target: Neu5Ac(a2-3)Gal(b1-3)[Neu5Ac(a2-6)]GalNAc
# Procedure, shortened: as §1
# [10] = target: Neu5Ac(a2-3)Gal(b1-3)[Neu5Ac(a2-6)]GlcNAc(b1-3)[Fuc(a1-3)[Gal(b1-4)]GlcNAc(b1-6)]Gal(b1-4)Glc
# Procedure, shortened: as §1
# Neu5Ac(a2-3)Gal(b1-4)Glc = target: Neu5Ac(a2-3)Gal(b1-4)Glc
# Procedure, shortened: as §1
# [11] = target: Neu5Ac(a2-3)Gal(b1-4)GlcNAc(b1-2)[Neu5Ac(a2-3)Gal(b1-4)GlcNAc(b1-6)]Man(a1-6)[Neu5Ac(a2-3)Gal(b1-4)GlcNAc(b1-2)Man(a1-3)][GlcNAc(b1-4)]Man(b1-4)GlcNAc(b1-4)GlcNAc
# Procedure, shortened: as §1
# [12] = target: Neu5Ac(a2-3)Gal(b1-4)GlcNAc(b1-3)Gal(b1-4)GlcNAc
# Procedure, shortened: as §1
# [13] = target: Neu5Ac(a2-3)Gal(b1-4)GlcNAc(b1-3)[Neu5Ac(a2-3)Gal(b1-4)GlcNAc(b1-6)]GalNAc
# Procedure, shortened: as §1
# [14] = target: Neu5Ac(a2-3)Gal(b1-4)GlcNAc(b1-6)[Gal(b1-3)]GalNAc
# Procedure, shortened: as §1
# Neu5Ac(a2-6)Gal = target: Neu5Ac(a2-6)Gal
# Procedure, shortened: as §1
# Neu5Ac(a2-6)Gal(b1-4)Glc = target: Neu5Ac(a2-6)Gal(b1-4)Glc
# Procedure, shortened: as §1
# [15] = target: Neu5Ac(a2-6)Gal(b1-4)GlcNAc
# Procedure, shortened: as §1
# [16] = target: Neu5Ac(a2-6)Gal(b1-4)GlcNAc(b1-2)[Neu5Ac(a2-6)Gal(b1-4)GlcNAc(b1-6)]Man(a1-6)[Neu5Ac(a2-6)Gal(b1-4)GlcNAc(b1-2)Man(a1-3)][GlcNAc(b1-4)]Man(b1-4)GlcNAc(b1-4)GlcNAc
# Procedure, shortened: as §1
# [17] = target: Neu5Ac(a2-6)Gal(b1-4)GlcNAc(b1-3)GalNAc
# Procedure, shortened: as §1
# [18] = target: Neu5Ac(a2-6)GalNAc(b1-4)GlcNAc
# Procedure, shortened: as §1
# [19] = target: Neu5Ac(a2-8)Neu5Ac(a2-3)Gal(b1-4)Glc
# Procedure, shortened: as §1
# [20] = target: Neu5Ac(a2-8)Neu5Ac(a2-3)Gal(b1-4)GlcNAc
# Procedure, shortened: as §1
# [21] = target: Neu5Ac(a2-8)Neu5Ac(a2-8)Neu5Ac(a2-8)Neu5Ac(a2-3)[GalNAc(b1-4)]Gal(b1-4)Glc
# Procedure, shortened: as §1
# [22] = target: Neu5Ac9Ac(a2-3)Gal(b1-3)GlcNAc
# Procedure, shortened: as §1
# [23] = target: Neu5Gc(a2-3)Gal(b1-3)[Fuc(a1-4)]GlcNAc
# Procedure, shortened: as §1
# [24] = target: Neu5Gc(a2-3)Gal(b1-4)GlcNAc(b1-3)Gal(b1-4)GlcNAc(b1-2)Man(a1-3)[Neu5Gc(a2-3)Gal(b1-4)GlcNAc(b1-3)Gal(b1-4)GlcNAc(b1-2)Man(a1-6)]Man(b1-4)GlcNAc(b1-4)GlcNAc
# Procedure, shortened: as §1
# Neu5Gc(a2-6)GalNAc = target: Neu5Gc(a2-6)GalNAc
# Procedure, shortened: as §1
# [25] = target: Neu5Gc(a2-8)Neu5Gc(a2-3)Gal(b1-4)GlcNAc(b1-3)Gal(b1-4)GlcNAc
# Procedure, shortened: as §1
binder,measurement,setting,value
B1,glycan array binding signal (z-score),[1],0.26
same,glycan array binding signal (z-score),[2],0.126
same,glycan array binding signal (z-score),[3],-0.56
same,glycan array binding signal (z-score),[4],-0.337
same,glycan array binding signal (z-score),Man(a1-6)Man,2.7
same,glycan array binding signal (z-score),[5],2.03
same,glycan array binding signal (z-score),[6],-0.462
same,glycan array binding signal (z-score),[7],-0.64
same,glycan array binding signal (z-score),[8],-0.302
same,glycan array binding signal (z-score),[9],-0.264
same,glycan array binding signal (z-score),[10],-0.662
same,glycan array binding signal (z-score),Neu5Ac(a2-3)Gal(b1-4)Glc,-0.473
same,glycan array binding signal (z-score),[11],-0.407
same,glycan array binding signal (z-score),[12],-0.587
same,glycan array binding signal (z-score),[13],-0.595
same,glycan array binding signal (z-score),[14],-0.599
same,glycan array binding signal (z-score),Neu5Ac(a2-6)Gal,2.83
same,glycan array binding signal (z-score),Neu5Ac(a2-6)Gal(b1-4)Glc,0.791
same,glycan array binding signal (z-score),[15],-0.052
same,glycan array binding signal (z-score),[16],0.015
same,glycan array binding signal (z-score),[17],-0.324
same,glycan array binding signal (z-score),[18],-0.53
same,glycan array binding signal (z-score),[19],-0.516
same,glycan array binding signal (z-score),[20],-0.254
same,glycan array binding signal (z-score),[21],0.508
same,glycan array binding signal (z-score),[22],3.71
same,glycan array binding signal (z-score),[23],-0.502
same,glycan array binding signal (z-score),[24],-0.554
same,glycan array binding signal (z-score),Neu5Gc(a2-6)GalNAc,-0.28
same,glycan array binding signal (z-score),[25],-0.404
